Measured values published in PubChem BioAssay.
Activity calls are given as the source filed them.

Key:
[1] = compounds binding Alexa647 anti-His antibody – biochemical, small-molecule microarray, 635 nm fluorescence, artefact control for SMM control protein annotation, primary screen (AID 1128); conditions: higher = more signal;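 further: score merges feature fluorescence with signal-to-noise for each printed compound spot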
[2] = tested on: Human papillomavirus type 1a E7 protein (residues 1-88); assay: HPV1a E7 small-molecule binders, primary screen, biochemical, small-molecule microarray, residues 1-88, 635 nm (AID 1129); conditions: small-molecule microarray binding, fluorescence 635 nm; higher = more signal
[3] = target: Focal adhesion kinase 1 (Homo sapiens) (UniProt Q05397); assay: PTK2 protein binding on printed compound slides – biochemical, small-molecule microarray, 635/667 nm fluorescence, BSA, DTT, primary screen (AID 1130); conditions: 635 nm fluorescence, higher = more signal;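 further: composite of spot emission at 667 nm and signal to noise over triplicate slides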
Focal adhesion kinase 1 (Homo sapiens), sequence (Q05397 whole entry, looked up): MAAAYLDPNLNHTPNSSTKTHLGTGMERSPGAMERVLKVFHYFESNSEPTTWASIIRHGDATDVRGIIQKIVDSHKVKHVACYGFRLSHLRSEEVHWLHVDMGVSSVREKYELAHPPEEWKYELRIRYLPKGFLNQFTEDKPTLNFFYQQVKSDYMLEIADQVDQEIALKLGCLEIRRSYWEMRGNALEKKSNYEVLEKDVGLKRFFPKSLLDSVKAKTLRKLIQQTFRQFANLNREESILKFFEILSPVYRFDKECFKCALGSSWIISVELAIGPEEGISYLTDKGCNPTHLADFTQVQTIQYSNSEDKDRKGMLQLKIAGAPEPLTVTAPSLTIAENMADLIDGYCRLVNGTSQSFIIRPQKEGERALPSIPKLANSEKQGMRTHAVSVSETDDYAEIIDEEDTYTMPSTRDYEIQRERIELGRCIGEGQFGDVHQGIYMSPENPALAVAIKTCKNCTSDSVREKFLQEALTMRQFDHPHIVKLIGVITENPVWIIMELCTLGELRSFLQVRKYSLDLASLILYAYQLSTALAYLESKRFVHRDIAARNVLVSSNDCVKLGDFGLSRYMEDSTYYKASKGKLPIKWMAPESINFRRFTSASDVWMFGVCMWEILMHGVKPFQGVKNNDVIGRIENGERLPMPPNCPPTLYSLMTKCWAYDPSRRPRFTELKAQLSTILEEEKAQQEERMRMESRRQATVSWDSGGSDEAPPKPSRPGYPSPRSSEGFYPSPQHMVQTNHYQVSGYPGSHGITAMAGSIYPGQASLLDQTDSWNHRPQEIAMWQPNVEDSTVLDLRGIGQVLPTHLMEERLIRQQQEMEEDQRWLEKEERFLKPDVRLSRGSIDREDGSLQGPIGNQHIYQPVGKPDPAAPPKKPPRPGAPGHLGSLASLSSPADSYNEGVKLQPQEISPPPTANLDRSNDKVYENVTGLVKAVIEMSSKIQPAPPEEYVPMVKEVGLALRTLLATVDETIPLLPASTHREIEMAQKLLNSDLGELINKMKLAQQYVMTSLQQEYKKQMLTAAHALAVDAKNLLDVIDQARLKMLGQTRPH

[4] = tested on: Fibrinogen (Alexa647-labelled); assay: Alexa647-fibrinogen binding to printed small molecules – biochemical, small-molecule microarray, 635/667 nm fluorescence, artefact control for SMM control-protein annotation, profiling panel (AID 1131); conditions: fibrinogen-A647 binding fluorescence, higher = more signal;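 further: z-score merges 667 nm fluorescence with per-spot signal-to-noise over triplicate slides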
[5] = target: Follistatin (Homo sapiens) (UniProt P19883); assay: FST protein binding to printed compounds – biochemical, small-molecule microarray, 635/667 nm fluorescence, primary screen (AID 1132); conditions: 635 nm fluorescence, higher = more signal
Follistatin (Homo sapiens), sequence (P19883 whole entry, looked up): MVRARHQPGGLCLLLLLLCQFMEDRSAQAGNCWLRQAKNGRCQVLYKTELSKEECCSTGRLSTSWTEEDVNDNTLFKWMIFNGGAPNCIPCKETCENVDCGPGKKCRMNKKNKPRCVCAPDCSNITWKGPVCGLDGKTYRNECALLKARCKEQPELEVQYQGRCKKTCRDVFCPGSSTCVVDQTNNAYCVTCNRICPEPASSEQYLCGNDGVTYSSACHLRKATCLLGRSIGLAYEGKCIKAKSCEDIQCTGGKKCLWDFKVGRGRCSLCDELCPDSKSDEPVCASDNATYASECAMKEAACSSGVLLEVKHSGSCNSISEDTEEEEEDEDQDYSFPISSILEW

[6] = target: Fibroblast growth factor 2 (Homo sapiens) (UniProt P09038); assay: basic fibroblast growth factor binding to printed compounds – biochemical, small-molecule microarray, 635/667 nm fluorescence, primary screen (AID 1133); conditions: FGF2, fluorescence 635/667, higher = more signal
Fibroblast growth factor 2 (Homo sapiens), sequence (P09038 whole entry, looked up): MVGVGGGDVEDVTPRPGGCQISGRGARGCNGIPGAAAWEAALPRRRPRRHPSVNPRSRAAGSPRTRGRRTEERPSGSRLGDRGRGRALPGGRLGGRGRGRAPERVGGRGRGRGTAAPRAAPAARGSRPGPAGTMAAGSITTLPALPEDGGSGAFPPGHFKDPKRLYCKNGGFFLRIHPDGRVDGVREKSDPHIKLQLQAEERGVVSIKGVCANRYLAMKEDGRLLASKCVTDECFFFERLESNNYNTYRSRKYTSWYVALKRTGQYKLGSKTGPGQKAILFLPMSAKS

[7] = JC-1 mitochondrial potential readout, lung cancer cells – cell-based, A549, JC-1 fluorescence, basal, 24 h, 100 nL, profiling panel (AID 1138); conditions: higher = more signal;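 further: A549 lung adenocarcinoma cells under basal conditions with no added stimulus; test concentration not given here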
Lefty1 = Lefty1 protein binding to printed compounds – biochemical, small-molecule microarray, 635/667 nm fluorescence, primary screen (AID 1139); conditions: fluorescence 635/667, higher = more signal
[8] = tested on: wheat germ agglutinin (Triticum aestivum), Alexa647-labelled; assay: Alexa647-WGA lectin binding to printed small molecules – biochemical, small-molecule microarray, 635/667 nm fluorescence, artefact control for SMM control-protein annotation, profiling panel (AID 1140); conditions: WGA-A647 binding, 635 nm fluorescence, higher = more signal;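 further: score merges 667 nm feature emission with signal to noise over triplicate slides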
[9] = target: Luciferin 4-monooxygenase (Photinus pyralis) (UniProt P08659); assay: inhibition of purified Photinus pyralis luciferase – biochemical, luminescence, purified enzyme, 2006 set, primary screen (AID 1141); conditions: purified firefly luciferase, SteadyGlo luminescence, 30 min; higher = more signal, called active from +8 up or from −8 down;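 further: cell-free assay with purified firefly luciferase at 100 ng per well in PBS; test concentration not given here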
Luciferin 4-monooxygenase (Photinus pyralis), sequence (P08659 whole entry, looked up): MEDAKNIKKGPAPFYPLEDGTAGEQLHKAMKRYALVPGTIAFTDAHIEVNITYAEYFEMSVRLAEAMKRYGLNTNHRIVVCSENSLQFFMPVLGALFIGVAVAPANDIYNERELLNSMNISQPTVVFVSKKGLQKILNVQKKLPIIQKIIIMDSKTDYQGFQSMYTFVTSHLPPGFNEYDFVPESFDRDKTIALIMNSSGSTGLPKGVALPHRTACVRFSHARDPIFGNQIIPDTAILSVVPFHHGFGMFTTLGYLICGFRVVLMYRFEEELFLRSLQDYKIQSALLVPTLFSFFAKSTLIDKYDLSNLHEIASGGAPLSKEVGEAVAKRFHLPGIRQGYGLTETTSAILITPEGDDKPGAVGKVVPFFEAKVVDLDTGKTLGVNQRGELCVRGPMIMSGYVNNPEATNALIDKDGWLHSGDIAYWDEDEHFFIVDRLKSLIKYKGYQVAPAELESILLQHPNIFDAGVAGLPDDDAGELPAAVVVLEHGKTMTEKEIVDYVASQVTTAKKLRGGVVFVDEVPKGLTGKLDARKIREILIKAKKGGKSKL

| SMILES | composite z-score [1] | composite z-score [2] | composite z-score [3] | composite z-score [4] | composite z-score [5] | composite z-score [6] | z-score [7] | composite z-score (Lefty1) | composite z-score [8] | z-score [9] |
| --- | --- | --- | --- | --- | --- | --- | --- | --- | --- | --- |
| COC(=O)[C@@]1(Cc2ccccc2)[C@H]2c3cc(C(=O)N(C)C)n(Cc4nc5ccccc5[nH]4)c3C[C@H]2CN1C(=O)c1ccccc1 | 1.85 | 1.24 | 0.872 | 1.03 | 0.804 | -0.378 | 0.157 | -0.414 | 0.779 | -1.77 (inactive) |
| CCOC(=O)C1=CC[C@@H](c2ccccc2)N(S(=O)(=O)c2ccc(C)cc2)[C@@H]1C#N | 2.09 | 1.15 | 0.165 | 0.317 | 0.351 | -0.501 | 0.215 | -0.0273 | 0.72 | -0.323 (inactive) |
| [N-]=[N+]=Nc1ccccc1C[C@]1(C(N)=O)COC(c2ccc(OCCCO)cc2)=N1 | 0.809 | -0.835 | 0.214 | -0.445 | 0.91 | -0.261 | -0.566 | -0.954 | 0.99 | -8.73 (active) |
| C=C1C(=O)C=C2CN(C(=O)c3ccccc3)[C@@](Cc3ccc(F)cc3)(C(=O)OC)[C@@H]12 | 1 | 1.18 | 0.69 | 1.03 | 1.25 | -0.234 | -3.17 | -0.384 | 0.872 | -25.6 (active) |
| C=CC[C@H](O)c1ccc(O)c(F)c1 | -0.234 | -1.35 | -0.677 | -2.61 | -1.28 | -0.975 | 0.414 | -0.618 | -0.318 | -0.857 (inactive) |
| C[C@@]1([C@@H](NS(=O)(=O)c2cccc3cccnc23)c2ccc(-c3ccccc3)cc2)C[C@H]1C1CCCCC1 | 0.431 | 1.18 | 1.14 | -0.744 | 0.247 | -0.506 | 0.00915 | -0.959 | 0.655 | 1.29 (inactive) |
| COc1cc(CO)cc(I)c1O[C@H]1C=C(C(=O)NCCO)C[C@@H](N(CCN2CCOCC2)C(=O)C2CCCO2)[C@@H]1O (stereo not given in full) | 0.0704 | 0.413 | 0.192 | -0.0246 | 0.132 | 0.144 | 1.48 | 0.159 | -0.139 | -0.91 (inactive) |
| CO[C@H]1O[C@H](CO)[C@@H](OC(=O)CCc2ccccc2)[C@@H]2OC(=O)[C@@H](Cc3ccc4ccccc4c3)C/C=C/C[C@H](Cc3ccc4ccccc4c3)C(=O)O[C@@H]12 | 0.0781 | 0.0444 | 0.138 | -0.142 | -0.564 | -0.512 | 1.98 | -0.346 | -0.228 | -0.958 (inactive) |
| O=C1O[C@H](c2ccccc2)[C@H](c2ccccc2)N2[C@H]1[C@@H](C(=O)Nc1nc3ccccc3s1)[C@]1(C(=O)Nc3ccccc31)[C@H]2c1ccccc1OCCO | 1.71 | 0.813 | 0.832 | 0.966 | 0.453 | 0.64 | -1.84 | 0.0835 | 1.02 | 0.389 (inactive) |
| C=CCOC(=O)[C@@H]1[C@H]2C(=O)O[C@H](c3ccccc3)[C@H](c3ccccc3)N2[C@H](c2ccc(OCCOC(=O)[C@H]3C[C@H]4C(=O)N[C@@H](CCCCN(C)C)C(=O)N4[C@H]3c3cccc(OCCO)c3)cc2)[C@@]12C(=O)Nc1ccccc12 | 2.06 | -0.246 | 0.0815 | 0.498 | 0.519 | 0.382 | -0.407 | -0.0986 | 0.517 | 0.892 (inactive) |
| COC(=O)C1=CC(c2ccc(CO)cc2)=CC(C2CC2)N(Cc2cc3c(cc2Br)OCO3)C=C1C(=O)OC (stereo not given) | 2.85 | 1.19 | 0.833 | 0.879 | 0.62 | 0.907 | 0.835 | 0.413 | 1.06 | -0.817 (inactive) |
| COC(=O)[C@@]1(Cc2ccc(F)cc2)[C@H]2c3cc(C(=O)N4CCCC4)n(Cc4ccc(C(F)(F)F)nc4)c3C[C@H]2CN1C(=O)c1ccccc1 | 1.2 | 1.19 | 1.16 | 1.01 | 1.38 | -0.71 | 1.3 | -0.13 | 1.06 | 3.14 (inactive) |
| COC(=O)[C@@]1(Cc2ccc(F)cc2)[C@H]2c3cc(C(=O)N4CCCC4)n(CCc4c[nH]c5cc(F)ccc45)c3C[C@H]2CN1C(=O)c1ccccc1 | 1.43 | 1.26 | 1.16 | 0.999 | 1.13 | 0.296 | 0.592 | 0.293 | 0.832 | 2.41 (inactive) |
| CC(=O)NCCCC[C@@H]1NC(=O)[C@H]2C[C@@H](C(=O)NCCCCCN)[C@@H](c3ccc(O)cc3)N2C1=O | 2.49 | 1.21 | 0.948 | 0.653 | 1.12 | 1.13 | -0.109 | 0.944 | 0.773 | 0.148 (inactive) |
| CC1C2C(CCCO)=CC(C3C(=O)N(C(N)=O)C(=O)C23)N1Cc1cccc(OC(F)(F)F)c1 (stereo not given) | 0.632 | 1.11 | 0.314 | 0.646 | 0.0794 | 0.438 | -0.341 | 0.216 | 0.576 | -0.0224 (inactive) |
| CC1(C)OB(/C=C\CC(OC(=O)c2ccncc2)c2ccccc2)OC1(C)C (stereo not given) | 1.33 | 0.22 | -0.113 | -0.857 | -0.397 | -1.03 | -0.242 | -1.2 | -1.28 | -0.0512 (inactive) |
| O=C(NCCN1CCOCC1)[C@@H]1c2ccccc2C(=O)N(CC23CC4CC(CC(C4)C2)C3)[C@H]1c1ccc(CO)cc1 | 2.06 | 1.25 | 0.211 | 0.962 | 0.99 | 0.424 | 1.26 | 0.357 | 1.17 | 0.733 (inactive) |
| COc1ccc(CCNC(=O)[C@@H]2c3ccccc3C(=O)N(C(C)C)[C@H]2c2ccc(CO)cc2)cc1 | -1.32 | -0.878 | -0.736 | -1.3 | -1.27 | -0.934 | 2.71 | -2.21 | -1.74 | -0.897 (inactive) |
| COCCCNC(=O)[C@@]1(Cc2ccccc2I)c2ccccc2C(=O)N(Cc2ccccc2OC)[C@H]1c1ccc(CO)cc1 | 3.03 | 1.18 | 0.0958 | 0.198 | -0.268 | -0.39 | 1.93 | -1.26 | 0.214 | -0.773 (inactive) |
| CC(C)C[C@@H]1NC(=O)[C@H]2C[C@@H](C(=O)O)[C@@H](c3cccc(OCCO)c3)N2C1=O | 1.49 | 0.0559 | 0.119 | 0.267 | 1.3 | 1.66 | 0.951 | 0.797 | 0.325 | -1.07 (inactive) |
| COc1ccc(C(O)C2C=CC3C(=O)N(C)C(=O)C3N2Nc2ccccc2)cc1 (stereo not given) | 0.908 | 1.24 | 0.368 | 0.925 | 0.578 | 0.0159 | 0.436 | -0.341 | 1.08 | -1.17 (inactive) |
| O=C(NC1CC1)[C@@H]1c2ccccc2C(=O)N(C2CCCCC2)[C@H]1c1ccc(CO)cc1 | 1.86 | 1.15 | 0.498 | -0.518 | 0.27 | -0.027 | 0.116 | -0.413 | 0.063 | 0.0436 (inactive) |
| COC(=O)C(CC#Cc1ccc2c(c1)[C@]1(C(=O)N2)[C@H](c2ccc(OCCO)cc2)N2[C@H](c3ccccc3)[C@H](c3ccccc3)OC(=O)[C@H]2[C@@H]1C(N)=O)C(=O)OC | 2.32 | 1.21 | 0.307 | 0.858 | 0.0592 | -0.379 | -0.616 | -0.269 | 0.397 | -1.38 (inactive) |
| C=C(C(=O)CC[C@@H](OC(=O)c1ccccc1-c1ccccc1C(=O)O)c1ccc(OCCO)cc1)C(C)C | 1.19 | 0.977 | -0.118 | 0.691 | 1.2 | 1.77 | 0.58 | 1.26 | 0.889 | -2.66 (inactive) |
| C=CC[C@H](OC(=O)Nc1ccc(SC)cc1)c1ccc(O)c(F)c1 | 0.434 | 0.294 | -0.502 | -0.0381 | 0.137 | 0.244 | -1.34 | -0.173 | 0.541 | -1.83 (inactive) |
| C[C@]1(C(=O)O)c2ccccc2C(=O)N(Cc2cc(C(F)(F)F)cc(C(F)(F)F)c2)[C@H]1c1ccc(CO)cc1 | -0.41 | -0.129 | 0.0797 | 0.844 | 0.82 | -0.354 | -0.401 | 1.02 | 0.861 | 1.01 (inactive) |
| COCCOC(=O)N1C(=O)[C@@]2(c3cc(C#CC4=CCCCC4)ccc31)[C@H](c1ccc(O)cc1)N1[C@H](c3ccccc3)[C@H](c3ccccc3)OC(=O)[C@H]1[C@@H]2C(=O)N1CCc2cc(OC)c(OC)cc2C1 | 1.38 | 1.19 | 0.567 | 0.789 | 0.427 | 0.423 | 0.273 | 0.0605 | 0.726 | 0.0369 (inactive) |
